Most compounds without a hit are left out; they make up all but 4% or so of the library.
TRHR agonist – qHTS for Small Molecule Agonists and Allosteric Enhancers of Human TRH Receptor: Primary Screen for Agonists. AID 493084, 2011. 0.18% of 360,000 active. Thyrotropin-releasing hormone receptor (Homo sapiens), P34981. TRHR cells, calcium flux fluo-8, FDSS agonist mode. activation, % at 2 µM; further: 0% is about no effect
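Read-out: compound-evoked intracellular calcium rise in TRHR cells, fluo-8 dye, kinetic FDSS fluorescence at 1 s/cycle following a 10-cycle baseline. Cells cultured overnight before dye loading (30 min–1.5 h, RT).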
D1 antagonist – Antagonist of Human D 1 Dopamine Receptor: qHTS; HEK293 TREx D1 cells, calcium flux, dopamine EC80; stronger effect = lower value; activity change, negative = inhibition, % at 10 µM; 3.2% of 360,000 active; in the data active means activity change below about -30%; further: on the % scale 0 is the no-effect control and ±100 the full control effect
Target sequence (P21728 whole entry, looked up): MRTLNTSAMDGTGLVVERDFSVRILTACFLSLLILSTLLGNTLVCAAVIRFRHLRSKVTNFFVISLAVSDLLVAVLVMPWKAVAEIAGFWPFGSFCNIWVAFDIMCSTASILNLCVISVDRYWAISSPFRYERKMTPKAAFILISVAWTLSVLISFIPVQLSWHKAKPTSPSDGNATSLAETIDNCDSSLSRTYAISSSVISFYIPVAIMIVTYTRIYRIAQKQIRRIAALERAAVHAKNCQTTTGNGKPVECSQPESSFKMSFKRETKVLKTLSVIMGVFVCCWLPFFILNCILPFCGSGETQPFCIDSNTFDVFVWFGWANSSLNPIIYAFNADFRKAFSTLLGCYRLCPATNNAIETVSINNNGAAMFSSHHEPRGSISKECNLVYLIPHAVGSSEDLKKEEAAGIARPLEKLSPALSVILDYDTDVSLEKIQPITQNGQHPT
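Using tetracycline-induced force-coupled D1 Hek293 cells and a calcium dye, signals were followed for 180 s after compound, then for 180 s after EC80 dopamine, to detect inhibitors.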
TRHR enhancer – qHTS for Small Molecule Agonists and Allosteric Enhancers of Human TRH Receptor: Primary Screen for Enhancers; Thyrotropin-releasing hormone receptor (Homo sapiens), P34981; TRHR cells, fluo-8 calcium fluorescence, EC20 TRH enhancement; enhancement, % at 2 µM; 0.66% of 360,000 active; in the data active means enhancement above about 30%; further: 0% is about no effect
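Enhancer read-out: after compound pinning and an initial kinetic agonist-mode read, an EC20 of TRH (10 nM final) was injected and fluo-8 calcium signal (Ex 480/Em 530) followed at 1 s/cycle for 100 cycles in TRHR-expressing cells.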
GRP78 ERSR act – qHTS for Inducers of the Endoplasmic Reticulum Stress Response (ERSR) in Human Glioma: qHTS | U87-MG GRP78 promoter luciferase reporter, 16 h | 0.02% of 420,000 active | Potency, µM, inactives show at the highest dose activation, actives largely listed as activators; active means well fitted activation curve with a large enough effect; further: potency means the concentration at half of the fitted maximal effect; series mostly up to about 76 µM; % of control where 0% means no effect; nearly all actives have a fitted effect of over 35% in size
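Stably transfected U87-MG human glioma cells carrying a GRP78-based luminescent sensor were seeded at 1000 cells/well, pin-dosed with compounds and incubated 16 h. Luciferase reagent was then added, and end-point luminescence was read after 10 min at room temperature.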
D1 ag – Allosteric Agonists of the Human D1 Dopamine Receptor: qHTS; activation, % at 2 µM; HEK293 T-REx D1 cells, calcium flux, agonist mode; 1% of 360,000 active; further: 0% is about no effect
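Inducible HEK293 T-REx D1 cells, force-coupled to calcium signalling, were plated at 4000 cells/well with tetracycline and held overnight at 30 C. After no-wash calcium dye loading, compound-evoked calcium rise over 180 s flagged agonists.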
D1 PAM – Potentiators of Human D1 Dopamine Receptor: qHTS; HEK293 TREx D1 cells, calcium flux, dopamine EC20 potentiation; potentiation, % at 10 µM; D(1A) dopamine receptor (Homo sapiens), P21728; 0.036% of 360,000 active; in the data active means potentiation above about 30%; further: 0% is about no effect
* = called active by the depositor; . = no result shown. Unless noted, no stated cut-off is given here; in the data, active means activation above about 30%; inactive means the rest.

SMILES | TRHR agonist | D1 antagonist | TRHR enhancer | GRP78 ERSR act | D1 ag | D1 PAM
S=C(NCCc1c[nH]c2ccccc12)NC1CC1 | -0.4 | 0.3 | 32.5* | 0.2% | 0.8 | -3.0
COC(=O)Cc1cc(=O)[nH]c(/N=C(\N)Nc2ccc(C)cc2)n1 | 0.8 | -30.0 | 1.9 | -2.4% | 1.3 | -2.2
O=C(CCC(=O)c1cccs1)OCc1nnc(-c2ccccc2)o1 | -0.8 | -39.0* | -0.2 | -3.7% | 2.2 | -7.8
CC(C)CNc1ncnc2oc(-c3ccco3)c(-c3ccco3)c12 | . | . | . | -3.0% | . | .
Cc1ccc2nc(N(CCCN(C)C)C(=O)CCc3ccccc3)sc2c1 | 1.2 | -2.3 | 4.5 | -9.9% | 15.6 | -0.1
CCN(CC)c1ccc(/C=C/C(=O)C2C(=O)C=C(C)OC2=O)cc1 (stereo not given) | 221.8* | -78.9* | 39.6* | 5.7% | 245.8* | -4.4
CC1c2cccc(O)c2C(O)=C2C(=O)[C@]3(O)C(O)=C(C(N)=O)C(=O)C(N(C)C)C3C(O)C21 (stereo not given in full) | . | . | . | -4.6% | . | .
COc1ccc(C2=NN(C)C(=NCc3ccccc3)SC2)cc1 | 0.1 | 4.0 | -4.1 | 2.1% | 3.5 | -0.7
CN(C(=O)c1ccccc1C(=O)OCC(=O)NCc1ccccc1)C1CCCCC1 | 0.1 | -35.0* | 3.1 | -1.2% | 1.3 | -2.5
COc1cccc(NC(=O)CN(Cc2ccccc2)S(=O)(=O)c2ccc3nc(C)sc3c2)c1 | -0.8 | -44.6* | 7.2 | -3.0% | 21.0 | -7.1
CCN1CCN(C(=O)c2cc3cc([N+](=O)[O-])ccc3oc2=O)CC1 | 0.8 | -36.2* | -0.6 | -1.3% | 0.1 | -11.0
O=S1(=O)C2CC3C=CC2(CN1Cc1cccc(F)c1)O3 (stereo not given) | . | . | . | -5.1% | . | .
COc1ccc(-c2c(-c3cc(OC)cc(OC)c3)n(C)c3ccc(-c4ccc(N(C)C)nc4)cc23)cc1 | 0.5 | . | 3.6 | -1.7% | 2.2 | -1.8
C=Cc1ccc(Cn2c(=O)cc(C)c3c(C)nn(-c4ccccc4)c32)cc1 | 0.8 | 3.2 | -5.1 | -2.4% | 14.4 | -3.8
CCCCCCCCCC(=O)O[C@H](CC(=O)O)C[N+](C)(C)C | . | . | . | -5.4% | . | .
CCOC(=O)c1ccc(NC(=O)c2cnc3c(-c4ccc(F)cc4)c(C)nn3c2C)cc1 | 0.8 | -39.7* | -4.8 | -2.1% | 4.0 | -5.0
CCCCn1c(N)c(N(CC(C)C)C(=O)CCNC(=O)c2ccc(Cl)cc2)c(=O)[nH]c1=O | -0.5 | -17.6 | -0.7 | -0.3% | 2.8 | -1.1
CC(=O)N1CCN(C(=O)COC(=O)c2oc3ccccc3c2C)CC1 | 0.8 | -0.2 | 15.4 | -4.5% | 1.9 | 4.8
CCOC(=O)c1c(C)oc2ncnc(N3CCN(c4ccccc4)CC3)c12 | -1.5 | -45.4* | 3.0 | -3.6% | -1.4 | 1.2
COCCN1CCC(CNCc2cn(-c3cc(C)ccc3C)nc2-c2ccccc2)C1 (stereo not given) | 1.5 | -9.2 | 1.6 | -0.7% | 10.3 | -6.2
CC1(C(=O)NCc2ccccc2)Oc2ccccc2NC1=O (stereo not given) | 0.1 | 16.3 | -7.0 | -4.6% | -2.8 | -0.8
CCOc1ccc(CC(=O)NCc2ccc3c(c2)CCN3C(C)=O)cc1OCC | 0.4 | 0.1 | -1.2 | -0.2% | 1.6 | -0.3
Fc1ccc(C2=CC(c3ccc(Br)o3)n3ncnc3N2)cc1 (stereo not given) | 3.6 | -21.6 | -1.5 | 0.6% | 7.4 | 2.2
COc1ccc(CCC(=O)OCC(=O)Nc2ccccc2)cc1 | -1.0 | -9.2 | -6.1 | 6.0% | 4.1 | -11.2
Cc1cc(CNC(=O)C2CCC(=O)N(Cc3cccc(C(F)(F)F)c3)C2)no1 (stereo not given) | 0.2 | 4.7 | 31.5* | -3.9% | 1.0 | 1.4
CCOC(=O)c1c(C)oc2ncnc(N3CCN(c4ccccc4F)CC3)c12 | -0.7 | 13.1 | -1.7 | -2.1% | 2.5 | -4.4

Assay outcomes from PubChem BioAssay.
